Screening data (PubChem)
This is one part of a sample in which hits are shown more often than they occur.
EZH2 inh: EZH2/PRC2 methyltransferase inhibitors, primary screen, biochemical, DELFIA time-resolved fluorescence, single point | Histone-lysine N-methyltransferase EZH2 (Homo sapiens), Q15910 | PRC2 H3K27 methylation, DELFIA TRF, 1 h | inhibition, % at 12.5 µM | 0.35% of 57,000 active;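 active means mean inhibition of replicates at least 50% and every single replicate also reaching 50%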;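 further: dimethyl H3K27 on biotinylated H3 21-44 peptide detected by antibody; plate controls were median neutral control wells for no effect and median positive control wells for full effect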
Starred values were filed as active, the others as inactive.

Screening C[C@H](CO)N1C[C@H](C)[C@H](CN(C)Cc2ccc(Oc3ccccc3)cc2)OCc2cn(nn2)CCCC1=O returned EZH2 inh -10.0.
CC1OC(OCC2OC(Oc3c(-c4ccc(O)c(O)c4)oc4cc(O)cc(O)c4c3=O)C(O)C(O)C2O)C(O)C(O)C1O (stereo not given) was read as EZH2 inh -0.5.
For Cc1ccc(S(=O)(=O)NC(C)C(=O)Nc2ccc(Oc3ccccc3)cc2)cc1 (stereo not given) the results were EZH2 inh 18.5.
Screening CN(CC(=O)Nc1cccc(I)c1)S(=O)(=O)c1ccc(Cl)cc1 returned EZH2 inh 52.5*.
`COCC(=O)N(C)C[C@H]1Oc2ncc(Br)cc2C(=O)N([C@H](C)CO)C[C@H]1C` gave EZH2 inh -5.8.
Screening C[C@@H]1CN([C@H](C)CO)C(=O)Cc2cc(NC(=O)CCCCCC(=O)Nc3ccccc3N)ccc2O[C@H]1CN(C)C(=O)Nc1ccc(C(F)(F)F)cc1 returned EZH2 inh -1.2.
`O=c1c(-c2ccc(O)cc2)coc2cc(OC3OC(CO)C(O)C(O)C3O)cc(O)c12` (stereo not given) gave EZH2 inh 8.5.
Screening C[C@H]1CN([C@@H](C)CO)S(=O)(=O)c2ccc(C3=CCCCC3)cc2O[C@@H]1CN(C)Cc1ccccc1F returned EZH2 inh 23.3.
`COC(=O)C[C@@H]1C[C@H]2c3cc(NC(=O)c4ccc5c(c4)OCO5)ccc3O[C@H]2[C@H](CO)O1` gave EZH2 inh 4.5.
O=C(OCC1OC(Oc2ccc(O)cc2COC(=O)C2(O)C(O)CCC(=O)C2O)C(O)C(O)C1O)c1ccccc1 (stereo not given) was read as EZH2 inh 22.1.
Screening CC1(C)CC[C@]2(C(=O)O)CC[C@]3(C)C(=CCC4[C@@]5(C)C[C@@H](O)[C@H](O)C(CO)(CO)C5CC[C@]43C)C2[C@@H]1O (stereo not given in full) returned EZH2 inh 43.9.
Screening Cc1ccc(=O)n(-c2ccccc2)c1 returned EZH2 inh -6.4.
Screening CC(=O)Nc1ccc(NC(=O)CN(C)S(=O)(=O)c2ccc(Cl)cc2)cc1 returned EZH2 inh -3.5.
`Cc1nn(Cc2ccccc2Cl)c(C)c1NC(=O)C1CC(c2ccc(Cl)cc2)=NO1` (stereo not given) gave EZH2 inh 1.1.
For COc1cc(/C=C/C(=O)O[C@@H]2C[C@@](O)(C(=O)O)C[C@@H](O)[C@@H]2O)ccc1O the results were EZH2 inh 89.8*.
Screening CC(C)CC(=O)c1c(O)cc(O)cc1OC1OC(COC(=O)c2cc(O)c(O)c(O)c2)C(O)C(O)C1O (stereo not given) returned EZH2 inh 93.9*.
Screening O=C(/C=C/c1ccc(O)cc1)O[C@@H]1CC(O)(C(=O)O)C[C@@H](OC(=O)/C=C/c2ccc(O)cc2)C1O (stereo not given in full) returned EZH2 inh 76.3*.
Screening COc1ccc(NC(=O)CN2C(=O)c3cccc4cccc2c34)cc1OC returned EZH2 inh -19.4.
`COC(=O)c1ccccc1NC(=O)c1cccc(NC(=O)COc2ccccc2)c1C` gave EZH2 inh 16.9.
CC(C)NC(=O)Nc1cccc2c1O[C@H](CN(C)C(=O)Nc1ccc(C(F)(F)F)cc1)[C@@H](C)CN([C@@H](C)CO)C2=O was read as EZH2 inh 4.3.
For CC(C)C1CCC2(C)CCC(O)C(C)(O)C2C1OC(=O)/C=C/c1ccccc1 (stereo not given) the results were EZH2 inh 4.7.
For CC1(C)CC[C@]2(C(=O)O)CC[C@]3(C)C(=CCC4[C@@]5(C)C[C@@H](O)[C@H](O)[C@@](C)(CO)C5CC[C@]43C)[C@@H]2[C@@H]1O (stereo not given in full) the results were EZH2 inh 55.1*.
For Cc1c(NC(=O)COc2ccc(Br)cc2)cccc1-c1nc2ccccc2s1 the results were EZH2 inh 15.1.
For COc1cc(O)c(C(=O)/C=C/c2ccc(OC)c(OC)c2)c(OC)c1 the results were EZH2 inh 8.6.
COc1cc(/C=C/C(=O)CC(=O)/C=C/c2ccc(O)c(OC)c2)ccc1O was read as EZH2 inh 10.5.
Screening O=C(OCc1ccccc1O[C@@H]1O[C@H](CO)[C@@H](O)[C@H](O)[C@H]1O)c1c(O)cccc1O[C@@H]1O[C@H](CO)[C@@H](O)[C@H](O)[C@H]1O returned EZH2 inh 2.0.
`COc1cccc(C#Cc2cnc3c(c2)C(=O)N([C@@H](C)CO)C[C@H](C)[C@H](CN(C)C(=O)C2CCC2)O3)c1` gave EZH2 inh 11.8.
Screening C[C@@H]1O[C@@H](Oc2cc(O)c3c(=O)c(O[C@@H]4O[C@@H](C)[C@H](O)[C@@H](O[C@@H]5OC[C@@H](O)[C@H](O)[C@H]5O)[C@H]4O[C@@H]4O[C@H](CO)[C@@H](O)[C@H](O)[C@H]4O)c(-c4ccc(O)cc4)oc3c2)[C@H](O)[C@H](O)[C@H]1O returned EZH2 inh 14.9.
`Cc1ccccc1-c1cnc2c(c1)C(=O)N([C@@H](C)CO)C[C@H](C)[C@@H](CN(C)Cc1cccnc1)O2` gave EZH2 inh 14.4.
`O=c1c(OC2OC(CO)C(O)C(O)C2OC2OC(CO)C(O)C(O)C2O)c(-c2ccc(O)cc2)oc2cc(O)cc(O)c12` (stereo not given) gave EZH2 inh 86.5*.
